Measurements taken from the supplement of paper PMC4466140.

Tests used:
Test in all cases: SPOT peptide array binding signal intensity (averaged, normalized) (arbitrary units (background-subtracted, floor 0; scale differs between SH3 domains)); higher = stronger binding of the SH3 domain to the peptide
[1] = target: AgAbp1
How it was run: (§1)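 GST-fused SH3 domains from four yeast species were expressed in E. coli BL21(DE3), purified on glutathione Sepharose and incubated at 10 μg/ml overnight at 4°C in TBS-based blocking buffer on cellulose membranes carrying synthetic 15-mer peptides, with cysteines replaced by serines. Bound protein was detected with anti-GST antibody, an HRP anti-mouse secondary and luminol, then imaged and quantified with Genespotter. Binding signal is the normalized, background-subtracted spot intensity averaged over replicates, in arbitrary units that differ between domains.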

[2] = target: AgBbc1
How it was run: as §1

[3] = target: AgBem1-D1
How it was run: as §1

[4] = target: AgBzz1-D1
How it was run: as §1

[5] = target: AgBzz1-D2
How it was run: as §1

[6] = target: AgCyk3
How it was run: as §1

[7] = target: AgFus1
How it was run: as §1

[8] = target: AgHof1
How it was run: as §1

[9] = target: AgHse1
How it was run: as §1

[10] = target: AgLsb1
How it was run: as §1

[11] = target: AgLsb4
How it was run: as §1

[12] = target: AgMyo5
How it was run: as §1

[13] = target: AgNbp2
How it was run: as §1

[14] = target: AgRvs167
How it was run: as §1

[15] = target: AgSho1
How it was run: as §1

[16] = target: AgSla1-D1-D2
How it was run: as §1

[17] = target: AgSla1-D3
How it was run: as §1

[18] = target: CaAbp1-D1
How it was run: as §1

[19] = target: CaAbp1-D2
How it was run: as §1

[20] = target: CaBbc1
How it was run: as §1

[21] = target: CaBem1-D1
How it was run: as §1

[22] = target: CaBzz1-D1
How it was run: as §1

[23] = target: CaBzz1-D2
How it was run: as §1

[24] = target: CaCyk3
How it was run: as §1

[25] = target: CaFus1
How it was run: as §1

[26] = target: CaHof1
How it was run: as §1

[27] = target: CaHse1
How it was run: as §1

[28] = target: CaLsb1
How it was run: as §1

[29] = target: CaLsb4
How it was run: as §1

[30] = target: CaMyo5
How it was run: as §1

[31] = target: CaNbp2
How it was run: as §1

[32] = target: CaRvs167
How it was run: as §1

[33] = target: CaRvs167-3
How it was run: as §1

[34] = target: CaSho1
How it was run: as §1

[35] = target: CaSla1-D1-D2
How it was run: as §1

[36] = target: CaSla1-D3
How it was run: as §1

[37] = target: ScAbp1
How it was run: as §1

[38] = target: ScBbc1
How it was run: as §1

[39] = target: ScBem1-D1
How it was run: as §1

[40] = target: ScBzz1-D1
How it was run: as §1

[41] = target: ScBzz1-D2
How it was run: as §1

[42] = target: ScCyk3
How it was run: as §1

[43] = target: ScFus1
How it was run: as §1

[44] = target: ScHof1
How it was run: as §1

[45] = target: ScHse1
How it was run: as §1

[46] = target: ScLsb1
How it was run: as §1

[47] = target: ScLsb2
How it was run: as §1

[48] = target: ScLsb3
How it was run: as §1

[49] = target: ScLsb4
How it was run: as §1

[50] = target: ScMyo3
How it was run: as §1

[51] = target: ScMyo5
How it was run: as §1

[52] = target: ScNbp2
How it was run: as §1

[53] = target: ScPex13
How it was run: as §1

[54] = target: ScRvs167
How it was run: as §1

[55] = target: ScSho1
How it was run: as §1

[56] = target: ScSla1-D1-D2
How it was run: as §1

[57] = target: ScSla1-D3
How it was run: as §1

[58] = target: SpAbp1-D1
How it was run: as §1

[59] = target: SpBbc1
How it was run: as §1

[60] = target: SpBzz1-D1
How it was run: as §1

[61] = target: SpBzz1-D2
How it was run: as §1

[62] = target: SpCyk3
How it was run: as §1

[63] = target: SpHof1
How it was run: as §1

[64] = target: SpHof1-2
How it was run: as §1

[65] = target: SpHof1-3
How it was run: as §1

[66] = target: SpHse1
How it was run: as §1

[67] = target: SpLsb1
How it was run: as §1

[68] = target: SpLsb4
How it was run: as §1

[69] = target: SpMyo1
How it was run: as §1

[70] = target: SpNbp2
How it was run: as §1

[71] = target: SpPex13
How it was run: as §1

[72] = target: SpRvs167
How it was run: as §1

[73] = target: SpSla1-D1-D2
How it was run: as §1

[74] = target: SpSla1-D3
How it was run: as §1

Measured: SPOT peptide array binding signal intensity

B1: unnamed (peptide)
chain: MSPLGAPPPPPHKDH
2: [16] | [54]
751: [51]
5: [13]
10: [22]
449: [12]
1.5: [7] | [40]
0.5: [20] | [65]
324: [60]
1: [6] | [14] | [41] | [63]
0.75: [26] | [28]
1060: [69]
46.5: [30]
23: [9]
6.5: [4]
700: [50]
42: [25]
9: [5]
5.75: [27]
4: [15]
0.833: [32]
3.25: [23]
12.7: [72]
≤ 0: all other assays above
